Reference: PubChem BioAssay AID463173 (ICCB-Longwood Screening Facility, Harvard Medical School, 2010)
The campaign covered roughly 52,000 compounds. About 4,300 (8.3%) were called active. The list comes from a sample in which actives are over-represented; it also holds similar structures and randomly drawn compounds. Values without a mark were called inactive. No stated cut-off is given here; in the data, active means survival mostly below about 52% (no sharp cut-off); inactive means mostly above about 56%.

Tested on: DeltatarO mutant
Experiment: growth inhibition of S. aureus wild type versus tarO mutant, primary screen, teichoic acid synthesis inhibitors, RN4220, OD600 (AID 463173)
Details: OD600, 18 h, active compounds read low, screened at 18.75 µg/mL (by protocol)

SMILES	survival
COc1cc(NC(=O)Cn2ncc3c([nH]c4ccc(C)cc43)c2=O)cc(OC)c1OC	86%
CC(C)=CC(=O)Nc1nnc(Cc2ccccc2)s1	55%
CC(=O)c1ccc(N2CCN(S(=O)(=O)c3ccc(-c4cc(C)no4)s3)CC2)cc1	-5% (active)
CCN(c1ccc(Cl)cc1)S(=O)(=O)c1nnc(NC(=O)c2ccccc2C)s1	8% (active)
Cc1cc2nc(-c3ccc(OCc4ccccc4)cc3)cc(C(F)(F)F)n2n1	79%
CCC1CN(C(=O)NCc2ccccc2)c2cc(Cl)ccc2O1 (configuration not stated)	46% (active)
CCOc1ccccc1NC(=O)CC(c1ccc(F)cc1)N1Cc2ccccc2C1=O (configuration not stated)	99%
CC(C)c1ccc(C2c3c(-c4ccccc4O)n[nH]c3C(=O)N2CCc2ccccc2)cc1 (configuration not stated)	50%
O=C(Nc1cc2c(cc1C(=O)c1ccccc1Cl)OCCO2)c1ccc(Br)cc1	66%
CCOC(=O)c1sc2ccccc2c1S(=O)(=O)Nc1ccc(OC)c(Cl)c1	89%
COc1cc(Cl)c(C)cc1NC(=O)c1cn(C2CCCC2)c(=O)c2c1c1ccccc1n2C	109%
COc1ccc2nc(NS(=O)(=O)c3ccc(C)cc3)c(Nc3cc(Cl)ccc3OC)nc2c1	22% (active)
CCOc1ccc2oc(=O)cc(CN3CCN(C(=O)c4ccc(OC)c(OC)c4)CC3)c2c1	50%
Cc1ccc(NC(=O)c2c(C(=O)Nc3ccccc3)sc3nc(C)cc(=O)n23)cc1	59%
CCOc1ccccc1Nc1ncnc2c1cnn2-c1ccc(C)cc1	87%
O=C(CSc1nc(-c2ccco2)cc(C(F)(F)F)n1)Nc1ccccc1	102%
O=C(COc1ccc(Cl)cc1)OCc1cc(=O)n2nc(-c3cccs3)sc2n1	-4% (active)
Cc1ccc(CNC(=O)c2ccc(N3Cc4ccccc4Oc4ncccc43)s2)cc1	81%
O=C(NCCc1ccccc1)c1ccc2c(c1)N(Cc1ccccc1)C(=O)c1ccccc1S2=O (configuration not stated)	70%
O=C(CCC1N=C2c3ccccc3N=C(SCC(=O)Nc3ccccc3F)N2C1=O)NCc1cccs1 (configuration not stated)	96%
CCn1cc(C(=O)NCCc2ccccc2)c(=O)c2cc(S(=O)(=O)N3CCc4ccccc4C3)ccc21	67%

SMILES	survival
CCc1ccc(NC(=O)c2ccc(F)c(S(=O)(=O)NC3CCCCCC3)c2)cc1	-2% (active)
Cn1c(CNc2ccc(Cl)cc2)nnc1SCc1ccc(Cl)cc1	68%
CC1=C(C(=O)OCC2CCCCC2)C(c2ccc(Cl)cc2Cl)CC(=O)N1 (configuration not stated)	82%
Cc1[nH]n(-c2ccccc2)c(=O)c1/C=N/NC(=O)c1ccccc1	50%
Cc1ccc(CCNC(=O)c2cc(-c3ccc(Cl)cc3)n[nH]2)cc1	69%
Cc1ccccc1CSc1nnc2[nH]c(=O)cc(C)n12	84%
CCOC(=O)c1cc(NC(=O)c2ccc(F)cc2)c(=O)n2c1oc1ccccc12	54%
CCn1c(C)c(C)c2cc(C(=O)NCc3ccc(F)cc3)ccc21	90%
COc1ccc(C2CC(=O)c3cc(-c4nc(-c5cccc([N+](=O)[O-])c5)cs4)c(=O)n(-c4ccc(C)c(C)c4)c3C2)cc1 (configuration not stated)	156%
COc1cccc(N2CCN(C(=O)C3CCCN(S(=O)(=O)c4ccc(Br)s4)C3)CC2)c1 (configuration not stated)	76%
O=C(CSc1nc2c(c(=O)[nH]1)CCC2)Nc1cccc(O)c1	86%
Cc1cccc2sc(N(Cc3cccnc3)C(=O)CCOc3ccccc3)nc12	82%
N#CC(C#N)=C(C(C#N)=C1Nc2ccccc2N1)c1ccccc1F	59%
CCOC(=O)c1cc(-c2ccccc2)nn1Cc1ccccc1	-12% (active)
Cc1ccc(-n2ncc3c(N(C)Cc4ccccc4)ncnc32)cc1	89%
Cc1ccc(C)c(-n2c(CCC(=O)O)ccc2-c2ccc(Cl)cc2)c1	75%
COc1ccc(OC)c(S(=O)(=O)N2CCC(C(=O)NCCC3=CCCCC3)CC2)c1	92%
Cc1ccccc1C(=O)Nc1ccc2nc(N3CCCCC3)cc(C)c2c1	32% (active)
CCC1CCCCN1S(=O)(=O)c1ccc(C(=O)Nc2sc3c(c2C(N)=O)CCC3)cc1 (configuration not stated)	68%
O=C(CSc1nc2ccccc2nc1Cc1ccc(Cl)cc1)N1CCN(c2ccccc2F)CC1	71%
Cc1ccc(NC(=O)/C(C#N)=C/c2ccc(C(C)C)cc2)cc1C	81%

SMILES	survival
Cc1ccc(N2CCN(Cc3nnc(-c4ccccc4F)o3)CC2)c(C)c1	22% (active)
CC(C)Cn1c(/C=C/c2ccc(F)cc2)nc2ccccc21	-4% (active)
CCc1ccc2[nH]cc(S(=O)(=O)c3ccc(C(C)C)cc3)c(=O)c2c1	62%
Cc1ccccc1Cn1nnc2c(=O)[nH]c(C3CCN(C(=O)c4ccc(F)cc4)CC3)nc21	52% (active)
CCOc1ccc(-c2cc(NC(=O)Nc3cccc(C(C)=O)c3)c(C(=O)OC)s2)cc1	53%
O=S(=O)(Nc1c(F)cccc1F)c1ccc2c(c1)OCCO2	63%
C=Cc1ccc(Cn2c(C(=O)O)c(CNCCc3ccccc3)c3ccc(C)cc32)cc1	92%
COc1ccc(-c2cc(C(N)=O)on2)c(OC)c1	99%
Cc1ccc(Cn2nnc3c(=O)[nH]c(C4CCN(C(=O)Cc5ccccc5F)CC4)nc32)cc1	69%
O=C(CN1CCN(S(=O)(=O)c2cc(Cl)ccc2Cl)CC1)Nc1cccc(F)c1	92%
COc1ccc(-n2nc3ccc(NC(=O)c4cc5ccccc5o4)cc3n2)cc1Cl	159%
Cc1ccc(C)c(NC(=O)Cn2c(=O)n(CCC(C)C)c(=O)c3cccnc32)c1	76%
CCCCSc1nnc2n(-c3cccc(C)c3)c(=O)c3c4c(sc3n12)CCCC4	1% (active)
COc1ccccc1C(=O)Nc1ccc(-c2cc(C(F)(F)F)nn2-c2ccccc2)cc1	45%
CCN(CC)c1ccc(NC(=O)c2cc(C)nc3c2c(C)nn3-c2cccc(F)c2)c(C)c1	100%
CCc1ccc(-n2c(=O)c3c4c(sc3n(CC(=O)N3CCC(C)CC3)c2=O)CCC4)cc1	83%
COC(=O)c1cnn2c(C)c(Cc3c(C)cc(C)cc3C)c(C)nc12	83%
Cc1cc(C)cc(-n2c(SCC(=O)Nc3ccc4c(c3)OCCO4)nc3c([nH]c4ccccc43)c2=O)c1	126%
COC(=O)c1ccc(C(=O)OC)c(NC(=O)c2cnn3c(C(F)F)cc(-c4ccc(C)cc4)nc23)c1	60%
Cc1cc(NC(=O)c2ccc(-c3ccc(Cl)cc3)o2)cc(-c2nc3ncccc3o2)c1O	88%
